This note sets out measurements from PubChem BioAssay (NCI).

About 83,000 compounds went through this panel and 20% of them were active in at least one assay; those are over-represented in the sample as a whole.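 The test compound was applied at a single concentration to cells in 96-well plates for 48 hours, and percent growth was recorded.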 Activity calls are given as the source filed them.

The subject of the assay is COLO 205 colon. The assay is described as follows: NCI-60 one-dose screen, 48 h (100 = growth as untreated, 0 = no growth, -100 = all killed). The settings on record: 10 µM unless noted. On the procedure:
Cells are grown in 96 well plates and exposed to the test compound for 48 hours. Compounds are tested at a single concentration, which is 10^-5 M for most compounds. The reported endpoint is percent growth (GI% or GIPRCNT), where numbers from 0 - 100% represent growth inhibition, and numbers from -100% - 0 represent cell death. For example, a value of 40 represents 60% growth inhibition. A value of 0 means no net growth occurred over the course of the experiment. A value of -40 indicates 40% of cells at the beginning of the experiment died by the end of the experiment. A value of -100 means all cells are dead at the end of the experiment.
NCI-60 Human Tumor Cell Lines Screen was performed using the standard one-dose NCI protocol, which is described in more detail at https://dtp.cancer.gov/discovery_development/nci-60/default.htm.
Compounds with GIPRCNT values below 10 were considered active. Activity score was based on GIPRCNT using the following formula: […]
Score is 0 for GIPRCNT values of 100 or above, 50 for GIPRCNT values of 0, and 100 for GIPRCNT values of -100.
With `CC(=O)Nc1ccc(C(=O)/C=C/c2ccccc2)cc1`, the growth was 102% (inactive).

In the case of `COc1cc(-c2cc(-c3ccc(Nc4nc(Nc5ccccc5)nc(Nc5ccc(Cl)cc5)n4)cc3)nc(N)n2)cc(OC)c1OC`, the growth is 76.6% (inactive).

With `Cc1nc(Nc2cccc(NC(=O)Nc3ccc(Cl)cc3)c2)c2ccccc2n1`, the growth was 103% (inactive).

As for `COc1cc(-c2ncn(/C=C\c3nnco3)n2)cc(C(F)(F)F)c1`, the growth was 0.0945% (active).

Regarding `COc1ccc(-c2cc(-c3ccc(Nc4nc(Nc5ccccc5)nc(Nc5ccc(Cl)cc5)n4)cc3)nc(N)c2C#N)cc1`, the growth was 12.5% (inactive).

For `Clc1ccc(/C=N\N=c2\scc(-c3ccc(Cl)cc3)n2/N=C/c2ccc(Cl)cc2)cc1`, the growth is 113% (inactive).

As for `Clc1ccc(/C=C/c2nc(Nc3ccc(Cl)cc3)c3ccccc3n2)cc1`, the growth is 112% (inactive).

Regarding `Cc1nc(Nc2ccc(NC(=S)Nc3ccccc3)cc2)c2ccccc2n1`, the growth was 106% (inactive).

As to `c1ccc([P+](CCCc2n(Cc3ccc4ccccc4c3)c3ccccc3[n+]2Cc2ccc3ccccc3c2)(c2ccccc2)c2ccccc2)cc1`, the growth was 44.7% (inactive).

For the compound `C#C[C@]1(O)CC[C@H]2[C@@H]3CC=C4c5sc(N=C(N)N)nc5CC[C@]4(C)[C@H]3CC[C@@]21C`, the growth was -38.7% (active).

For the compound `COc1ccc(OC)c(C(=O)Nc2cccc(-c3cc(=O)c4ccccc4o3)c2)c1`, the growth was 104% (inactive).

In the case of `COc1ccc(/C(C)=C(\c2ccc(Cl)cc2)c2ccc(OCCN3CCCCC3)cc2)cc1F`, the growth was 5.95% (active).

For the compound `COC1=CC(c2ccc[nH]2)=N/C1=C\c1[nH]c(C)c(C(=O)OCCn2cc(CCC[C@@H]3Cc4cc(O)ccc4C4CC[C@]5(C)[C@@H](O)CC[C@H]5C43)nn2)c1C` (stereo not given in full), the growth was 80.5% (inactive).

Consider `C[C@@H]1C(=O)N(C[C@H](Cc2ccccc2)NC(=O)OCc2ccccc2)[C@]1(Cc1ccccc1)C(=O)OC(C)(C)C`, for which the growth is 62% (inactive).

`CC[C@]1(O)C[C@H]2CN(CCc3c([nH]c4ccccc34)[C@@](C(=O)OC)(c3cc4c(cc3OC)N(C=O)[C@H]3[C@@](O)(C(=O)OC)[C@H](OC(C)=O)[C@]5(CC)C=CCN6CC[C@]43[C@@H]65)C2)C1`: the growth is -57.2% (active).

As to `CCCCNC(=O)c1cc(NCc2cc(O)ccc2O)ccc1O`, the growth is 108% (inactive).

`COC1(CC[C@@H](C)COC2OC(CO)C(O)C(O)C2O)O[C@H]2C[C@H]3[C@@H]4CC=C5C[C@@H](OC6OC(CO)C(OC7OC(C)C(O)C(O)C7O)C(O)C6OC6OC(C)C(O)C(O)C6O)CC[C@]5(C)[C@H]4CC[C@]3(C)[C@H]2[C@@H]1C` (stereo not given in full): the growth was -12.2% (active).

For `CCCCS(=O)(=O)Oc1ccc(-c2nc(C)c(C(=O)OCC)s2)cc1C=O`, the growth was 106% (inactive).

`O=C(O)C1C[C@](O)(c2ccc(F)cc2)[C@@H](c2ccc(F)cc2)O1` (stereo not given in full): the growth is 110% (inactive).

Take `COc1cc(NC(=O)c2cccc(-c3cc(=O)c4c(O)c(OC)c(OC)cc4o3)c2)cc(OC)c1OC`: the growth was 67.7% (inactive).

For the compound `NC(=O)CC1(O)C=C(Br)C(=O)C(Br)=C1`, the growth is -66.1% (active).

Consider `CN(C)CCC(O)(Cc1ccccc1)c1ccccc1` (stereo not given), for which the growth was 107% (inactive).

On to `COc1ccc(C2CC(c3ccc4ccccc4c3)=NN2c2nc(O)c(C3=c4cc(Cl)ccc4=NC3=O)s2)cc1` (stereo not given), for which the growth is -79.4% (active).

On to `COc1ccc(OC)c(/C=C2\COc3ccc(O)cc3C2=O)c1`, for which the growth was 109% (inactive).

`Cc1c(C(=O)O)nnn1-c1nccs1`: the growth is 107% (inactive).

Turning to `Cc1cccc(-c2cc(O)c(C(=O)N3CCOCC3)s2)c1`, the growth was 94.9% (inactive).

Regarding `O[C@H]1CO[C@H]2[C@@H]1OC[C@@H]2Oc1ccc(Nc2ccnc(Nc3ccc(O[C@H]4CO[C@H]5[C@@H]4OC[C@@H]5O)c(Cl)c3)n2)cc1Cl`, the growth was 12% (inactive).

For the compound `NS(=O)(=O)c1cn(-c2ncnc3nc[nH]c23)ccc1=O`, the growth was 100% (inactive).

Regarding `COc1cc(C(=O)Nc2cc(O)c(CC=C(C)C)c(O)c2)cc2c1O[C@]1(C)CC[C@@H](O)C(C)(C)[C@H]1C2`, the growth is -11.8% (active).

Consider `COc1cc(NC(=O)c2cccc(-c3cc(=O)c4c(OC)c(OC)c(OC)cc4o3)c2)cc(OC)c1OC`, for which the growth is 44.3% (inactive).

On to `C=C1C(=O)O[C@H]2[C@H]1CC/C(COC(=O)/C=C\C(=O)NCc1ccc(Cn3c(=O)sn(CCCI)c3=O)cc1)=C\CC[C@@]1(C)O[C@@H]21`, for which the growth was -52.7% (active).

Turning to `Cc1ccc(-n2nnc(C3=NCCc4c3[nH]c3ccc(Cl)cc43)c2C)cc1`, the growth was 101% (inactive).

Consider `Fc1ccc(Nc2nc(Nc3ccc(-c4nc5ccccc5[nH]4)cc3)c3cn[nH]c3n2)cc1`, for which the growth was 27.8% (inactive).

For the compound `COc1ccc(/C(C)=C(\c2ccc(Cl)cc2)c2ccc(OCCN(C)C)cc2)cc1F`, the growth was 26% (inactive).

For `CCN(CC)CCOc1ccc(/C(=C(\C)c2ccc(OC)c(F)c2)c2ccc(Cl)cc2)cc1`, the growth was 42.2% (inactive).

With `COc1cc(/C=C/c2nc(Nc3ccc(S(=O)(=O)Nc4cc(C)on4)cc3)c3ccccc3n2)ccc1O`, the growth is 106% (inactive).

On to `O=c1oc2ccc(Cl)cc2cc1-c1cs/c(=N/N=C\c2ccc(Cl)cc2)n1/N=C/c1ccc(Cl)cc1`, for which the growth is 109% (inactive).

Take `CC1(C)CC(=O)c2c(ccc(C(=O)C[C@H](N)CO)c2N)O1`: the growth is 47% (inactive).

Take `Cn1ncc2c(Nc3ccc(Br)cc3)nc(Nc3ccc(Br)cc3)nc21`: the growth is 64% (inactive).

For `COC(=O)Nc1nc2ccc(C(=O)C3CC3)cc2[nH]1`, the growth was -34.1% (active).
